Reference: the supplement of paper PMC12808144
Values without a mark were called inactive.

What follows are compounds tested on Mel-DCC-11 (assay: cell viability relative to DMSO control (fraction of DMSO control); higher = less cytotoxic, active = 0.5 or less). Conditions: 1 µM; 120 h.
Procedure, shortened: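 For 120 h, duplicate wells of 384-well plates held 1 µM of each of 315 approved anti-cancer drugs (TargetMol), spotted acoustically before cells were added in 40 µl per well. Immortalized NHEM-hTERT melanocytes were seeded at 2500/well, and patient-derived Mel-DCC-11 plus its resistant subline Mel-DCC-11-R at 1500/well. The subline was run both without and with 8 µM of its selecting drug, and ATPlite 1step luminescence was read. Viability was normalised to vehicle-treated wells and averaged over the two replicates.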

Row | Structure (SMILES) | cell viability
1 | CS(=O)(=O)CCNCc1ccc(-c2ccc3ncnc(Nc4ccc(OCc5cccc(F)c5)c(Cl)c4)c3c2)o1.Cc1ccc(S(=O)(=O)O)cc1.Cc1ccc(S(=O)(=O)O)cc1.O [Lapatinib ditosylate monohydrate] | 1.13
2 | Cl.N=c1ccn2c(n1)O[C@H]1[C@H](O)[C@@H](CO)O[C@H]12 [Cyclocytidine hydrochloride] | 0.737
3 | Nc1nc(=O)c2c([nH]1)NCC(CNc1ccc(C(=O)N[C@@H](CCC(=O)[O-])C(=O)[O-])cc1)N2C=O.[Ca+2] (stereo partly specified) [Calcium folinate] | 5.03
4 | CC1=C(/C=C/C(C)=C/C=C/C(C)=C/C=C/C=C(C)/C=C/C=C(C)/C=C/C2=C(C)CCCC2(C)C)C(C)(C)CCC1 [Beta-Carotene] | 0.738
5 | CO[C@H]1C=CO[C@@]2(C)Oc3c(C)c(O)c4c(O)c(c(/C=N/N5CCN(C)CC5)c(O)c4c3C2=O)NC(=O)/C(C)=C\C=C/[C@H](C)[C@H](O)[C@@H](C)[C@@H](O)[C@@H](C)[C@H](OC(C)=O)[C@@H]1C [Rifampicin] | 0.597
6 | CC(O)(P(=O)(O)O)P(=O)(O)O [Etidronate] | 0.821
7 | O=C(c1cc(Cc2n[nH]c(=O)c3ccccc23)ccc1F)N1CCN(C(=O)C2CC2)CC1 [Olaparib] | 0.809
8 | CN(C)CCOc1ccc(/C(=C(/CCCl)c2ccccc2)c2ccccc2)cc1.O=C(O)CC(O)(CC(=O)O)C(=O)O [Toremifene citrate] | 1.61
9 | CNC(=O)c1cc(Oc2ccc(NC(=O)Nc3ccc(Cl)c(C(F)(F)F)c3)c(F)c2)ccn1 [Regorafenib] | 0.78
10 | CCCC(=O)O[C@]1(C(=O)CO)CC[C@H]2[C@@H]3CCC4=CC(=O)CC[C@]4(C)[C@H]3[C@@H](O)C[C@@]21C [Hydrocortisone butyrate] | 1.4
11 | C/C=C1/NC(=O)[C@H]2CSSCC/C=C/[C@H](CC(=O)N[C@H](C(C)C)C(=O)N2)OC(=O)[C@H](C(C)C)NC1=O [Romidepsin] | 0.0954 (active)
12 | COc1cc2nccc(Oc3ccc(NC(=O)C4(C(=O)Nc5ccc(F)cc5)CC4)cc3)c2cc1OC.O=C(O)C[C@H](O)C(=O)O | 0.93
13 | CCc1ccc(CCOc2ccc(CC3SC(=O)NC3=O)cc2)nc1.Cl (stereo unspecified) [Pioglitazone hydrochloride] | 0.8
14 | CCCCCOC(=O)Nc1nc(=O)n([C@@H]2O[C@H](C)[C@@H](O)[C@H]2O)cc1F [Capecitabine] | 1.18
15 | Cc1cn(-c2cc(NC(=O)c3ccc(C)c(Nc4nccc(-c5cccnc5)n4)c3)cc(C(F)(F)F)c2)cn1 [Nilotinib] | 1.13
16 | CC/C(=C(\c1ccc(O)cc1)c1ccc(OCCNC)cc1)c1ccccc1 [(E/Z)-Endoxifen] | 1.05
17 | CC(=O)OCC(=O)[C@@]1(O)CC[C@H]2[C@@H]3CCC4=CC(=O)C=C[C@]4(C)[C@H]3[C@@H](O)C[C@@]21C [Prednisolone-21-acetate] | 1.49
18 | COc1cc(Nc2c(C#N)cnc3cc(OCCCN4CCN(C)CC4)c(OC)cc23)c(Cl)cc1Cl [Bosutinib] | 1.06

Row | Structure (SMILES) | cell viability
19 | COc1cc([C@@H]2c3cc4c(cc3[C@@H](O[C@@H]3O[C@@H]5CO[C@@H](c6cccs6)O[C@H]5[C@H](O)[C@H]3O)[C@H]3COC(=O)[C@H]23)OCO4)cc(OC)c1O [Teniposide] | 1.16
20 | OC[C@H]1O[C@@H](n2cnc3c2NC=NC[C@H]3O)C[C@@H]1O [Pentostatin] | 1.12
21 | CS(=O)(=O)OCCCCOS(C)(=O)=O [Busulfan] | 1.13
22 | COc1ccc(C[C@H](N)C(=O)N[C@H]2[C@@H](O)[C@H](n3cnc4c(N(C)C)ncnc43)O[C@@H]2CO)cc1.Cl.Cl [Puromycin dihydrochloride] | 0.246 (active)
23 | CC(C)C[C@H](NC(=O)[C@H](CCc1ccccc1)NC(=O)CN1CCOCC1)C(=O)N[C@@H](Cc1ccccc1)C(=O)N[C@@H](CC(C)C)C(=O)[C@@]1(C)CO1 [Carfilzomib] | 0.0151 (active)
24 | O=C([O-])CCCc1ccccc1.[Na+] [Sodium Phenylbutyrate] | 1.12
25 | Nc1[nH]c(=O)ncc1F [Fluorocytosine] | 1.16
26 | COc1ccc2c(c1OC)C(=O)O[C@@H]2[C@H]1c2c(cc3c(c2OC)OCO3)CC[NH+]1C.[Cl-] [Noscapine hydrochloride] | 1.12
27 | C#Cc1cccc(Nc2ncnc3cc4c(cc23)OCCOCCOCCO4)c1 [Icotinib] | 1.1
28 | N#Cc1ccc(C(c2ccc(C#N)cc2)n2cncn2)cc1 [Letrozole] | 1.01
29 | C[C@@H](Oc1cc(-c2cnn(C3CCNCC3)c2)cnc1N)c1c(Cl)ccc(F)c1Cl [Crizotinib] | 1.06
30 | C=C1CC[C@@H]2[C@](C)(CO)[C@H](O)CC[C@@]2(C)[C@@H]1C/C=C1/C(=O)OC[C@H]1O [Andrographolide] | 1.07
31 | CNC(=O)c1ccc(N2C(=S)N(c3cnc(C#N)c(C(F)(F)F)c3)C(=O)C23CCC3)cc1F [Apalutamide] | 1.18
32 | Clc1ccc(C(c2ccccc2Cl)C(Cl)Cl)cc1 (stereo unspecified) [Mitotan] | 0.903
33 | CC[C@@]1(O)C(=O)OCc2c1cc1n(c2=O)Cc2cc3cc(O)ccc3nc2-1 [10-Hydroxycamptothecin] | 0.203 (active)
34 | COc1cc2c(Nc3ccc(Br)cc3F)ncnc2cc1OCC1CCN(C)CC1 [Vandetanib] | 1.16
35 | C=C(c1ccc(C(=O)O)cc1)c1cc2c(cc1C)C(C)(C)CCC2(C)C [Bexarotene] | 1.77
36 | CCCCCCCCCCCCCCCC(=O)OC/C=C(C)/C=C/C=C(C)/C=C/C1=C(C)CCCC1(C)C [Retinol palmitate] | 0.752
